E coli growth-1 = E. coli growth inhibition; Escherichia coli growth, OD600, 23 h; stronger effect = lower value; actives 0.21% (n = 330,000); OD600 absorbance (test concentration not listed);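 active = OD600 absorbance below the run mean of sample wells minus 3.6 SD, in any replicate, cut at about 0.56 in these data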
AddAB inh = less growth of phage-infected E. coli with AddAB. E. coli expressing H. pylori AddAB, absorbance growth. actives 0.29% (n = 330,000). AID 435030. inhibition, % at 11.9 µM; in the data active = inhibition above about 12%
E coli growth-2 = reduces bacterial viability in AddAB counter-screen | E. coli V3065 growth, OD600 absorbance, 18 h | inhibition, % at 11.9 µM | actives 0.27% (n = 330,000) | AID 449728;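 active = inhibition above the campaign's mean inhibition across all tested compounds plus 3 SD, cut at about 9.9% in these data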;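 note: uninfected addAB+ strain grown without phage in ampicillin broth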
phage Ecoli inh = E. coli growth loss with phage present; growth absorbance; inhibition, % at 11.9 µM; actives 0.26% (n = 360,000); in the data active = inhibition above about 11%
Tat transport = inhibitors of E. coli Tat protein transport. actives 0.036% (n = 340,000). E. coli MC4100 TorA-mCherry Tat export, fluorescence. inhibition, % at 10 µM;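 active = mean replicate inhibition at least 50% and at least half of replicates individually reaching 50%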;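 note: exported cargo escapes ClpAP degradation while cytoplasmic cargo is degraded and loses fluorescence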
AddAB confirm = confirmation screen: growth loss of phage-infected E. coli expressing H. pylori AddAB; E. coli V3065 expressing H. pylori AddAB, T4 phage, OD; T4 phage with gene 2 nonsense mutations; actives 64% (n = 880); inhibition, % at 11.9 µM; shares compounds with AddAB inh;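 active = mean inhibition above a set limit taken from the earlier primary screen, cut at about 13% in these data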;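 note: higher means less bacterial growth since AddAB block lets phage replicate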
RecBCD counter = counter-screen: growth loss of RecBCD+ E. coli with mutant T4 phage; shares compounds with AddAB inh; E. coli V66 + mutant T4 phage, OD growth; actives 73% (n = 880); inhibition, % at 11.9 µM;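 active = mean inhibition above the mean of solvent-only control wells plus 3 SD, cut at about 4% in these data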;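 note: optical density read after an 18 h incubation at 37 °C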
bact viab count = counter-screen for AddAB inhibitors: inhibitors of bacterial viability. shares compounds with AddAB inh. absorbance (AddAB counterscreen). inhibition, % at 11.9 µM. actives 35% (n = 880); in the data active = inhibition above about 25%
RecBCD conf = growth loss of phage-infected V66 E. coli, RecBCD confirmation screen; shares compounds with phage Ecoli inh; E. coli V66 + T4 2- phage, growth OD; inhibition, % at 11.9 µM; actives 45% (n = 890);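 active = mean inhibition over triplicates exceeding the hit threshold derived in the original primary screen, cut at about 11% in these data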
Ecoli viability = counter-screen for RecBCD inhibitors: inhibitors of bacterial viability. shares compounds with phage Ecoli inh. E. coli viability, absorbance (OD) growth. inhibition, % at 11.9 µM. actives 29% (n = 890). AID 651983; in the data active = inhibition above about 20%;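 note: E. coli strain V66 grown with compound alone and no phage infection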
AddAB phage OD = growth loss of phage-infected AddAB E. coli, RecBCD counter-screen; actives 45% (n = 890); AID 651984; shares compounds with phage Ecoli inh; E. coli expressing H. pylori AddAB + T4 phage, OD growth; gene 2 mutant T4, recBCD-deleted host; inhibition, % at 11.9 µM;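 active = mean inhibition above the solvent-only control wells' mean plus 3 SD, cut at about 22% in these data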;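 note: higher means less bacterial growth from phage killing when AddAB is blocked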
Large screens that a line does not name were inactive (follow-up assays come after a bar, where shown). An excerpt weighted towards active compounds, which were near 0.5% of everything screened.

CCOc1ccc(NC(=S)NCc2nc3ccccc3[nH]2)cc1	AddAB inh 20, E coli growth-2 16, phage Ecoli inh 20 | AddAB confirm 32 | RecBCD counter 19 | bact viab count inactive | RecBCD conf 17 | Ecoli viability inactive | AddAB phage OD 29
FC(F)Oc1ccc(NC(=S)NCc2nc3ccccc3[nH]2)cc1	AddAB inh 16, E coli growth-2 17, phage Ecoli inh 17 | AddAB confirm 33 | RecBCD counter 19 | bact viab count inactive | RecBCD conf 21 | Ecoli viability inactive | AddAB phage OD 36
COCCN(Cc1ccccc1)C(=O)C1CCN(S(=O)(=O)c2ccc(OC)c(OC)c2)CC1	none
C=CCNC(=S)N/N=C(\C)c1ccccn1	AddAB inh 31, E coli growth-2 30, phage Ecoli inh 38 (no result: E coli growth-1) | AddAB confirm 31 | RecBCD counter 29 | bact viab count 25 | RecBCD conf 27 | Ecoli viability 34 | AddAB phage OD 32
O=C(O)CSc1nnc(-c2ccccc2O)n1Cc1ccccc1	none
CCCC(=O)NC(c1ccccc1)c1ccc2cccnc2c1O (stereo not drawn)	AddAB inh 24, E coli growth-2 32, phage Ecoli inh 20 (no result: E coli growth-1) | AddAB confirm 26 | RecBCD counter 25 | bact viab count inactive | RecBCD conf 18 | Ecoli viability 24 | AddAB phage OD 29
O=C(c1ccc(CSc2ccc(Cl)cc2)cc1)N1CCOCC1	none
CCCCC(=O)NC(c1ccc(C(C)C)cc1)c1ccc2cccnc2c1O (stereo not drawn)	AddAB inh 17, E coli growth-2 20, phage Ecoli inh 17 | AddAB confirm 18 | RecBCD counter 15 | bact viab count inactive | RecBCD conf inactive | Ecoli viability inactive | AddAB phage OD inactive
COC(=O)CC1C(C(=O)OC)ON2OC(C(=O)OC)C(C(=O)OC)C12 (stereo not drawn)	none
CC(=O)NC(c1ccc(C(C)C)cc1)c1ccc2cccnc2c1O (stereo not drawn)	AddAB inh 20, E coli growth-2 24, phage Ecoli inh 23 (no result: E coli growth-1) | AddAB confirm 15 | RecBCD counter 17 | bact viab count inactive | RecBCD conf 13 | Ecoli viability inactive | AddAB phage OD inactive
Oc1c(C(Nc2ccccn2)c2ccccn2)ccc2cccnc12 (stereo not drawn)	AddAB inh 17, E coli growth-2 14, phage Ecoli inh 16 | AddAB confirm inactive | RecBCD counter 9.8 | bact viab count inactive | RecBCD conf inactive | Ecoli viability inactive | AddAB phage OD inactive
CC(=NNC(=O)c1ccccc1O)C1C(=O)c2ccccc2C1=O	none (no result: AddAB inh, E coli growth-2, phage Ecoli inh, Tat transport)
Cc1ccc(C)c(NC2=NCC(=O)N2C2CCCCC2)c1	none
Cc1cccc(C)c1OCc1cc(C(=O)N(C)Cc2nc3ccccc3[nH]2)no1	AddAB inh 26, E coli growth-2 17, phage Ecoli inh 14 | AddAB confirm 19 | RecBCD counter 11 | bact viab count inactive | RecBCD conf inactive | Ecoli viability inactive | AddAB phage OD 38
Cc1cc(C=Nn2c(COc3ccccc3)nc3ccccc3c2=O)c(O)c([N+](=O)[O-])c1	none (no result: AddAB inh, E coli growth-2, phage Ecoli inh, Tat transport)

Screening results from PubChem BioAssay.
